IL-1B inflam inh = qHTS for Inhibitors of Inflammasome Signaling: IL-1-beta AlphaLISA Primary Screen | THP-1 LPS/ATP IL-1B secretion, AlphaLISA, 16 h; stronger effect = lower value | activity change, % at 57.5 µM | 360,000 tested, 4.7% active; in the data active = activity change below about -50%; inconclusive = mostly about -30% to -49%
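THP-1 cells pretreated 1 hr with compounds (up to 57.5 uM final), then stimulated with LPS (250 ng/mL final) plus ATP (1.25 mM final); secreted IL-1B measured by AlphaLISA after 16 hr, decreased signal indicating inhibition.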
DT40 TDP1 CPT = qHTS for Inhibitors of human tyrosyl-DNA phosphodiesterase 1 (TDP1): qHTS in cells in presence of CPT; 420,000 tested, 12% active; Potency, µM (top dose mostly 46.2 µM), inactives show at the highest dose activity change, negative = growth inhibition, most hits filed as inhibitors; chicken DT40 Tdp1-/-;hTDP1 cells + 20 nM CPT, ATP luminescence, 48 h; also: potency is read from the fitted curve at half-maximal effect; nearly all actives have a fitted effect of over 55% in size
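Cell growth measured by CellTiter-Glo luminescence after a minimum 48 h, 37 C compound exposure with 20 nM CPT in Tdp1-knockout DT40 cells stably expressing hTDP1, seeded 400/well; qHTS titration format.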
TDP1 cell noCPT = qHTS for Inhibitors of human tyrosyl-DNA phosphodiesterase 1 (TDP1): qHTS in cells in absence of CPT. DT40 Tdp1-/- hTDP1 cells, no CPT, ATP luminescence, 48 h. Potency, µM (doses to about 46.2 µM), for the others: top-dose activity change, negative = growth inhibition, usual class: inhibitors. 420,000 tested, 15% active; also: potency is read from the fitted curve at half-maximal effect; nearly all actives have a fitted effect of over 55% in size
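Chicken DT40 Tdp1-/- cells complemented with human TDP1, screened without camptothecin (DMSO vehicle only), 400 cells/well. Compounds pin-transferred, cells incubated at 37 °C for at least 48 hr. Growth read as ATP-dependent luminescence (CellTiter-Glo, 30 min at RT).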
12-LOX inh = Primary qHTS assay for inhibitors of human arachidonate 12S-lipoxygenase (ALOX12): Round 2 | 580,000 tested, 1.1% active | Potency, µM (highest dose often 108 µM), for the others: at the top dose activity change, negative = inhibition, usual class: inhibitors | Polyunsaturated fatty acid lipoxygenase ALOX12 (Homo sapiens), P18054 | purified 12hLO, xylenol orange hydroperoxide absorbance | AID 1671190, 2021; also: potency is read from the fitted curve at half-maximal effect
Target sequence (P18054 whole entry, looked up): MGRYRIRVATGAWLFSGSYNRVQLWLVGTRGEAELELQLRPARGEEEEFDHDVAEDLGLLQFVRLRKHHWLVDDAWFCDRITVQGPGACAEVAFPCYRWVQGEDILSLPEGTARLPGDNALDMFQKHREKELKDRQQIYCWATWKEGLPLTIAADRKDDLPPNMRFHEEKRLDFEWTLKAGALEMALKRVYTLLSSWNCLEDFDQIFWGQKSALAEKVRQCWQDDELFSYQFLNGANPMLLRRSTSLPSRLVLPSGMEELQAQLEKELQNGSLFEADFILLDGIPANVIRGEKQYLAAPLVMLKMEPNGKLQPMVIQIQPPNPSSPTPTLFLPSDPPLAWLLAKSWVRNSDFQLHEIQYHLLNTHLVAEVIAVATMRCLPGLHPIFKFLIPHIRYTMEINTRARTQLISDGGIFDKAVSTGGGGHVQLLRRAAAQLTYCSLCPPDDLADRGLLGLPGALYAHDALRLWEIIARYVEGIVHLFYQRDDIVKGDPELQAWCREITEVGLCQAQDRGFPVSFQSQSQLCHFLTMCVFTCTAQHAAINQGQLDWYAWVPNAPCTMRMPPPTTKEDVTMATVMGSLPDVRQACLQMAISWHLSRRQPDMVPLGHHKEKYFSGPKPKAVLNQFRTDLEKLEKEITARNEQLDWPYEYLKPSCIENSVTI
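Hydroperoxide product was detected by ferrous iron/xylenol orange as the 573 to 405 nm absorbance ratio. Arachidonic acid at 40 uM (final) was turned over for 30 min at room temperature by 150 nM human 12hLO, pH 7.0 Hepes buffer, after 15 min compound preincubation.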
HT1080-NT tox = qHTS for induction of synthetic lethality in tumor cells producing 2HG: qHTS for the HT-1080-NT fibrosarcoma cell line; HT-1080-NT fibrosarcoma viability, CellTiter-Glo ATP luminescence, 48 h; Potency, µM (doses to about 46.1 µM), without a hit: top-dose activity, negative = less viability, most hits filed as cytotoxic; 360,000 tested, 1.6% active;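 also: NT is the 2HG producing partner of a matched IDH1 knockdown line; potency is read from the fitted curve at half-maximal effect; 0% = DMSO-treated cells and -100% = media-only wells without cells; nearly all actives have a fitted effect of over 55% in size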
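Viability of the 2HG-overproducing fibrosarcoma line after 48 hours of compound exposure at 37 degrees C was determined by luminescence with CellTiter-Glo, and concentration-effect curves were then fitted and categorized.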
HT1080 IDH1KD tx = qHTS for induction of synthetic lethality in tumor cells producing 2HG: qHTS for the HT-1080-IDH1KD cell line | Potency, µM (highest dose often 46.1 µM), for the others: top-dose activity, negative = toxicity, actives largely listed as cytotoxic | HT-1080 IDH1 knockdown viability, ATP luminescence, 48 h | AID 686971, 2013 | 360,000 tested, 2% active;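 also: potency is read from the fitted curve at half-maximal effect; 0% = DMSO wells and -100% = cell-free medium wells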
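In this qHTS, HT-1080 cells depleted of IDH1 are exposed for 48 h at 37 °C to compound titrations. Toxicity is scored from CellTiter-Glo luminescence, with DMSO as full viability and medium alone as none.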
Numbers without * were called inactive; ? = inconclusive; . = not tested or not shown; [ ] = another dose, or the depositor's remark. Many of the other results were omitted from the sample, so hits are more common in it than they were. Unless noted, calls follow the shape of the dose curve; as a rule, active = well fitted curve in the direction sought with a large enough effect; inconclusive = small, poorly fitted or top-dose-only effect, or another doubt; inactive = no such curve, though single readings can be large; an effect the other way counts as inactive or inconclusive. Unless noted, % is scaled to controls: 0 for no effect and ±100 for the full control effect.

SMILES	IL-1B inflam inh	DT40 TDP1 CPT	TDP1 cell noCPT	12-LOX inh	HT1080-NT tox	HT1080 IDH1KD tx
Oc1ccc(C2C(c3ccccc3)=NN=C(c3ccc(Cl)cc3)N2O)c(O)c1 (configuration not stated)	?	-14.6%	-23.3%	31.6µM*	-0.9%	-0.8%
Cc1ccc(C)c(CN2C(=O)c3ccccc3S(=O)(=O)c3ccc(C(=O)N4CCc5ccccc54)cc32)c1	.	5.8µM*	5.8µM*	-12.9%	.	.
O=C(O)/C(=C\c1ccc(Br)cc1)Sc1nc2ccccc2s1	.	.	.	8.91µM*	.	.
CCc1ccc(NC(=O)Cn2cc(OC)c(=O)cc2CN2CCN(C(C)=O)CC2)cc1	.	.	.	3.7%	.	.
Cn1cnnc1SCC(=O)c1cc2ccccc2oc1=O	-5.9	-22.5%	-16.9%	6.31µM*	0.0%	-27.5%
C=CCN1C(=O)C(CC(=O)Nc2ccc(OC)cc2)SC1=Nc1ccc(S(N)(=O)=O)cc1 (configuration not stated)	6.4	24.2%	2.7%	-6.6%	12.4%	13.8%
Cc1ccc(C)c(NC(=O)CSc2ccc3nc(-c4ccccc4)cn3n2)c1	.	?	?	0.9%	.	.
Cc1noc(C)c1-c1cc2c(cc(C)n2CCN(C)C)c(-c2cccnc2)n1	.	.	.	14.1%[176 µM]	.	.
COc1ccc(-c2cc(C(=O)N3CCC3)c3ccccc3n2)cc1OC	-1.8	-6.6%	-5.0%	-3.0%	0.4%	-13.4%
O=C(COc1ccccc1[N+](=O)[O-])OCCCOC(=O)COc1ccccc1[N+](=O)[O-]	0.7	4.0%	-9.8%	-2.4%	1.9%	-2.1%
O=C(Nc1nnc(S(=O)(=O)N2CCCC2)s1)c1ccccc1F	-58.9*	-6.2%	?	7.3%	-1.7%	0.7%
N=C(N)c1ccc(N=Nc2c(O)ccc3c2[nH]c2ccccc23)cc1	-96.8*	20.6µM*	7.31µM*	-17.0%	-8.0%	-21.1%
CCN(CC)CCCNC(=O)c1cc2c(Cl)nc3ccccc3c2s1	?	18.4µM*	?	?	?	?
CCn1c(=O)cc(OCC(=O)N2CCN(c3cccc(C(F)(F)F)c3)CC2)c2ccccc21	6.5	16.4µM*	23.1µM*	0.0%	-6.2%	-12.5%
CCN(C(=O)c1c(C)oc2ncn(CC(C)C)c(=O)c12)c1cccc(Cl)c1	.	?	?	-29.9%	.	.
c1ccc2c(c1)ccn2-n1ccc2ccccc21	.	-54.3%	12.6µM*	.	.	.
COc1ccc(C(CNC(=O)c2cc3c(s2)CCC(C)C3)N2CCOCC2)cc1 (configuration not stated)	-11.7	23.1µM*	?	-4.4%	-0.2%	-11.4%
COc1ccc(-c2cc(=O)oc3cc(OC(=O)C4CCCCC4)c(Cl)cc23)cc1	4.8	23.1µM*	?	-18.7%	-6.6%	-11.1%
CC(C)C[C@H](NC(=O)[C@H](CCc1ccccc1)NC(=O)CN1CCOCC1)C(=O)N[C@@H](Cc1ccccc1)C(=O)N[C@@H](CC(C)C)C(=O)[C@@]1(C)CO1	.	0.0067µM*	0.0042µM*	-15.3%[57.4 µM]	.	.
COc1ccc(CCNc2ncnc3c2c(C)c(C)n3CCO)cc1OC	-1.0	20.6µM*	8.2µM*	?	6.4%	0.9%
O=C(CCCn1c(=O)c2sccc2n(Cc2ccc(Cl)cc2)c1=O)NCc1ccc2c(c1)OCO2	.	?	?	-10.7%	.	.
O=C(c1ccc(Cl)cc1)N1CC2(CCCN(Cc3ccc(Cl)cc3)C2)Cc2ccccc21 (configuration not stated)	.	.	.	3.55µM*	.	.
CCS(=O)(=O)N1CCc2nc(N(C)Cc3cccnc3)[nH]c(=O)c2CC1	.	.	.	19.9%	.	.
CCC1CCc2sc(C(=O)NNC(=S)NCC3CCCO3)cc2C1 (configuration not stated)	21.9	?	?	307.3%	0.0%	-3.6%
NS(=O)(=O)c1ccc(NC(=O)COc2ccc(C(=O)c3ccc(F)cc3)cc2)cc1	?	?	11.6µM*	-5.2%	-12.1%	-18.5%
SMILES	IL-1B inflam inh	DT40 TDP1 CPT	TDP1 cell noCPT	12-LOX inh	HT1080-NT tox	HT1080 IDH1KD tx
COc1cccc(C(O)c2nc(-c3cnn(C)c3)cs2)c1 (configuration not stated)	42.2	?	?	3.0%	4.7%	0.0%
Cc1noc(/C=C\c2ccc(S(=O)(=O)N3CCCc4ccccc43)cc2)c1NC(=O)C1CC1	.	.	.	-0.9%	.	.
Cc1ccccc1NC(=O)C1CCCN(S(=O)(=O)c2ccc3c(c2)C(C)(C)C(=O)N3C)C1 (configuration not stated)	-0.8	7.9%	?	18.0%	-1.6%	1.4%
Cc1ccc(Cn2cc(CN3CC(N4CCN(Cc5cccc(C)c5)CC4)CS3(=O)=O)nn2)cc1 (configuration not stated)	-4.7	?	?	?	-1.2%	-1.7%
Nc1c(Cl)cc(Cl)cc1C(=O)OCC(=O)N1CCOCC1	-5.9	-11.6%	-5.2%	-21.2%	16.3%	0.0%
COc1ccc(Cl)cc1S(=O)(=O)NCCCn1ccnc1	-4.8	2.6%	-3.9%	43.2%	-3.6%	1.0%
Cn1cc(-c2ccccc2C(N)=O)c(=O)c2cc(Cl)ccc21	24.0	1.0%	-24.0%	0.0%	5.4%	5.3%
Cc1cc2cc(C(c3nnnn3C(C)(C)C)N(Cc3ccco3)CC3CCCO3)c(=O)[nH]c2cc1C (configuration not stated)	0.0	?	?	-8.9%	22.1%	-11.0%
CN(Cc1cnccn1)Cc1ccccc1OCC(O)CN(C)C1CCCCC1 (configuration not stated)	.	.	.	62.3%	.	.
O=C(C[n+]1ccn(CCCNP2(=O)C=C(c3ccccc3)OC(c3ccccc3)=C2)c1)c1cccs1	?	14.6µM*	-19.9%	-17.3%	0.9%	0.7%
O=C1CN(C(=O)c2ccc(S(=O)(=O)N3CCCC3)cc2)C(c2ccccc2)c2cc(Cl)ccc2N1 (configuration not stated)	.	?	20.6µM*	-3.1%	.	.
CN(Cc1cn[nH]c1-c1ccccc1)CC1CCCN(CCc2ccc(F)cc2)C1 (configuration not stated)	.	.	.	-1.2%	.	.
O=C(CN1C(=O)COc2ccc(S(=O)(=O)N3CCCCCC3)cc21)N1CCN(c2ccc(F)cc2)CC1	.	23.1µM*	20.6µM*	-8.2%	.	.
CC(C)c1ccc(NC(=O)C2CCCN(S(=O)(=O)c3cccc4cccnc34)C2)cc1 (configuration not stated)	.	16.4µM*	16.4µM*	?	.	.

Screening data as filed in PubChem.
